In PubChem BioAssay (EPA / NIEHS) one finds AC50 and outcome data, which are given here for three compounds.

The structures appear in SMILES notation. Where “and” joins values, the source holds several entries; their conditions need not be identical. Equal values may be shown once. Results filed as inconclusive are left out. Some structures have more than one record in an assay (separate samples or runs), and their calls can disagree. Calls of active or inactive are those of the source. How the source made its calls, unless noted: active means hit-call score of the fitted dose curve at least 0.9, where 1 is the maximum; inconclusive means response in the unintended direction; inactive means score below 0.9.

By AC50 is commonly meant the concentration giving half of the maximal activity seen.

Read-out in experiment [1]: solute carrier (SLCO1B1), SLCO1B1 (gene 10599)
As to the kind of experiment: LTEA_HepaRG_SLCO1B1: Life Technologies and Expression Analysis (LTEA) Assay for solute carrier (SLCO1B1) using HepaRG (AID 2283530; active means hit-call score of the fitted dose curve at least 0.9, where 1 is the maximum; inactive means score below 0.9). The following applies: mRNA level, 48 h; actives raise or lower the signal. The method in brief: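 Differentiated human HepaRG cells, plated 48 h, switched to serum-free induction medium and exposed in duplicate for 48 h to 8 half-log concentrations (top 100 uM) in 0.5% DMSO. SLCO1B1 mRNA by TaqMan qRT-PCR, normalized to ACTB/GAPDH/POLR2A.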

Read-out in experiment [2]: sulfotransferase 2A1 (SULT2A1), SULT2A1 (gene 6822)
Nature of the experiment: LTEA_HepaRG_SULT2A1: Life Technologies and Expression Analysis (LTEA) Assay for sulfotransferase 2A1 (SULT2A1) using HepaRG (AID 2283531; active means hit-call score of the fitted dose curve at least 0.9, where 1 is the maximum; inactive means score below 0.9). The note with it: mRNA level, 48 h; actives raise or lower the signal. In a few lines: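 Differentiated human HepaRG cells in serum-free induction medium were exposed for 48 h to eight half-log concentrations (top 100 uM, 0.5% DMSO). SULT2A1 mRNA was measured by qRT-PCR, normalized to ACTB, GAPDH and POLR2A, and fitted bidirectionally against DMSO.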

Read-out in experiment [3]: Transforming Growth Factor (TGFA), TGFA (gene 7039)
Nature of the experiment: LTEA_HepaRG_TGFA: Life Technologies and Expression Analysis (LTEA) Assay for Transforming Growth Factor (TGFA) using HepaRG (AID 2283532; active means hit-call score of the fitted dose curve at least 0.9, where 1 is the maximum; inactive means score below 0.9). The following applies: mRNA level, 48 h; actives raise or lower the signal. In a few lines:
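Differentiated HepaRG cells exposed 48 hours in serum-free induction medium, 0.5% DMSO vehicle, 8-point half-log series from 100 uM, in duplicate. TGFA mRNA by TaqMan qRT-PCR, normalised to ACTB, GAPDH, POLR2A; bidirectional fit versus DMSO.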

Read-out in experiment [4]: Transforming Growth Factor (TGFB1), TGFB1 (gene 7040)
As to the kind of experiment: LTEA_HepaRG_TGFB1: Life Technologies and Expression Analysis (LTEA) Assay for Transforming Growth Factor (TGFB1) Transporter using HepaRG (AID 2283533; active means hit-call score of the fitted dose curve at least 0.9, where 1 is the maximum; inactive means score below 0.9). The note with it: mRNA level, 48 h; actives raise or lower the signal. In a few lines:
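Differentiated human HepaRG cells in serum-free induction medium were exposed in duplicate for 48 h to eight concentrations (top 100 uM, half-log steps, 0.5% DMSO). TGFB1 mRNA was quantified by qRT-PCR, normalized to ACTB, GAPDH, POLR2A, and fitted bidirectionally against DMSO.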

Read-out in experiment [5]: TIMP1, TIMP1 (gene 7076)
As to the kind of experiment: LTEA_HepaRG_TIMP1: Life Technologies and Expression Analysis (LTEA) Assay for TIMP1 using HepaRG (AID 2283534; active means hit-call score of the fitted dose curve at least 0.9, where 1 is the maximum; inactive means score below 0.9). The note with it: mRNA level, 48 h; actives raise or lower the signal. In a few lines:
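Differentiated human HepaRG cells in serum-free induction medium were exposed 48 h to chemicals (8 half-log concentrations, top 100 uM, 0.5% DMSO). TIMP1 mRNA was quantified by TaqMan qRT-PCR, normalized to ACTB/GAPDH/POLR2A; bidirectional fit versus DMSO.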

Read-out in experiment [6]: Tumor necrosis factor receptor 1 (TNFRSF1A), TNFRSF1A (gene 7132)
As to the kind of experiment: LTEA_HepaRG_TNFRSF1A: Life Technologies and Expression Analysis (LTEA) Assay for Tumor necrosis factor receptor 1 (TNFRSF1A) using HepaRG (AID 2283535; active means hit-call score of the fitted dose curve at least 0.9, where 1 is the maximum; inactive means score below 0.9). The note with it: mRNA level, 48 h; actives raise or lower the signal. In a few lines: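 Differentiated human HepaRG cells were exposed in duplicate for 48 h in serum-free induction medium to eight concentrations (top 100 uM, half-log steps, 0.5% DMSO). TNFRSF1A mRNA was quantified by qRT-PCR, normalized to ACTB, GAPDH and POLR2A, then fitted bidirectionally against DMSO.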

Read-out in experiment [7]: Thyroid Hormone Responsive (THRSP), THRSP (gene 7069)
Nature of the experiment: LTEA_HepaRG_THRSP: Life Technologies and Expression Analysis (LTEA) Assay for Thyroid Hormone Responsive (THRSP) using HepaRG (AID 2283536; active means hit-call score of the fitted dose curve at least 0.9, where 1 is the maximum; inactive means score below 0.9). The following applies: mRNA level, 48 h; actives raise or lower the signal. In a few lines: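 Differentiated HepaRG cells treated 48 h in serum-free induction medium with 8 half-log concentrations up to 100 uM (0.5% DMSO), duplicates. THRSP mRNA by TaqMan qRT-PCR normalised to ACTB, GAPDH, POLR2A; bidirectional fit versus DMSO.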

Read-out in experiment [8]: Cellular tumor antigen p53 (Homo sapiens) (UniProt P04637)
Nature of the experiment: LTEA_HepaRG_TP53: Life Technologies and Expression Analysis (LTEA) Assay for Tumor Protein P53 (TP53) using HepaRG (AID 2283537; active means hit-call score of the fitted dose curve at least 0.9, where 1 is the maximum; inactive means score below 0.9). The following applies: mRNA level, 48 h; actives raise or lower the signal. The method in brief: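 Read-out is TP53 transcript level by microfluidic qRT-PCR, normalised to three housekeeping genes and fitted bidirectionally against DMSO. Human HepaRG cells received compounds for 48 h, highest concentration 100 uM.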

Read-out in experiment [9]: UDP glucuronosyltransferase (UGT1A1), UGT1A1 (gene 54658)
Nature of the experiment: LTEA_HepaRG_UGT1A1: Life Technologies and Expression Analysis (LTEA) Assay for UDP glucuronosyltransferase (UGT1A1) using HepaRG (AID 2283538; active means hit-call score of the fitted dose curve at least 0.9, where 1 is the maximum; inactive means score below 0.9). The following applies: mRNA level, 48 h; actives raise or lower the signal. The method in brief: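 HepaRG cells, 0.5% DMSO vehicle, 48 h exposure in serum-free induction medium to 8-point half-log series topping at 100 uM, in duplicate. UGT1A1 mRNA by Fluidigm qRT-PCR, normalized to ACTB/GAPDH/POLR2A; bidirectional fit versus DMSO.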

Read-out in experiment [10]: X-box binding protein 1 (XBP1), XBP1 (gene 7494)
As to the kind of experiment: LTEA_HepaRG_XBP1: Life Technologies and Expression Analysis (LTEA) Assay for X-box binding protein 1 (XBP1) using HepaRG (AID 2283540; active means hit-call score of the fitted dose curve at least 0.9, where 1 is the maximum; inactive means score below 0.9). The note with it: mRNA level, 48 h; actives raise or lower the signal. The method in brief: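 Differentiated human HepaRG cells in serum-free induction medium were exposed in duplicate for 48 h to eight half-log concentrations up to 100 uM in 0.5% DMSO. XBP1 mRNA was quantified by qRT-PCR, normalised to ACTB, GAPDH and POLR2A, with bidirectional fitting against DMSO.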

Experiment [11] in a line: LTEA_HepaRG_LDH_cytotoxicity: Cytotoxicity Assessment in the Life Technologies and Expression Analysis (LTEA) Assay (AID 2283563).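 On AC50: LDH activity released into spent culture medium as a marker of cell death.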 The method in brief: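 Differentiated human HepaRG cells, plated 48 h beforehand, were switched to serum-free induction medium and exposed for 48 h to eight half-log concentrations (top 100 uM) in 0.5% DMSO. LDH was measured in spent medium; activity was fitted relative to DMSO vehicle.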

Experiment [12] in a line: ATG_XTT_Cytotoxicity: Cytotoxicity Assessment in the Attagene TRANS-FACTORIAL HepG2 Assay (AID 2283584). In a few lines:
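HepG2 human liver cells, transiently transfected with multiple GAL4-UAS reporter units, were dosed and read at 24 h by XTT as cell number. Loss of signal was fitted relative to DMSO negative control baseline.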

Experiment [13] concerns the target Cellular tumor antigen p53 (Homo sapiens) (UniProt P04637). Nature of the experiment: TOX21_p53_BLA_p2_ratio: Tox21 HCT-116 p53 Agonism Beta-lactamase Assay, Ratio, Phase 2 (AID 2283592). The method in brief: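 HCT116 cells carrying a p53-responsive beta-lactamase reporter were plated, incubated 5 h at 37C, then dosed with compounds in DMSO (217-fold dilution) for 16 h. CCF4-AM substrate was added for 2 h at room temperature; the 460/530 nm emission ratio gave gain-of-signal activity relative to DMSO.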

A short description of experiment [14]: TOX21_p53_BLA_p3_viability: Viability Assessment in the Tox21 HCT-116 p53 Agonism Beta-lactamase Assay, Phase 3 (AID 2283593).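 Further: cells exposed to compound for 16 h before reading.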 In a few lines:
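HCT116 cells, 4000/well, dosed 5 h after plating by pin transfer (217-fold dilution from DMSO stock) and incubated 16 h at 37C, 5% CO2. Viability read as ATP luminescence with CellTiter-Glo after 30 min at room temperature.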

Experiment [15] concerns the target Cellular tumor antigen p53 (Homo sapiens) (UniProt P04637). Nature of the experiment: TOX21_p53_BLA_p3_ratio: Tox21 HCT-116 p53 Agonism Beta-lactamase Assay, Ratio, Phase 3 (AID 2283596). In a few lines: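 HCT116 p53-bla cells (4000/well) given compound in DMSO (217-fold dilution) after 5 h, incubated 16 h at 37C. CCF4-AM substrate 2 h at room temperature; 460/530 nm emission ratio, gain fitted against DMSO.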

Experiment [16] can be described thus: TOX21_p53_BLA_p4_viability: Viability Assessment in the Tox21 HCT-116 p53 Agonism Beta-lactamase Assay, Phase 4 (AID 2283597).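 Further: hits lower the luminescence signal meaning cytotoxicity.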 The method in brief: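 HCT116 p53-bla cells (4000/well) rested 5 h at 37C, then received compounds in DMSO (217-fold dilution) for 16 h at 37C, 5% CO2. CellTiter-Glo was added after the CCF4-AM read, and luminescence was read after 30 min at room temperature.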

Experiment [17] addresses Cellular tumor antigen p53 (Homo sapiens) (UniProt P04637). Nature of the experiment: TOX21_p53_BLA_p5_ratio: Tox21 HCT-116 p53 Agonism Beta-lactamase Assay, Ratio, Phase 5 (AID 2283599). In a few lines: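 HCT-116 p53-bla cells (4000/well) plated 5 h, dosed with compound (217-fold DMSO dilution) for 16 h at 37 C; CCF4-AM substrate 2 h at room temperature. Activity is the 460/530 nm emission ratio (405 nm excitation), fitted in gain-of-signal direction versus DMSO.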

A short description of experiment [18]: TOX21_p53_BLA_p5_viability: Viability Assessment in the Tox21 HCT-116 p53 Agonism Beta-lactamase Assay, Phase 5 (AID 2283600). The method in brief: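 Cells were plated at 4000/well, rested 5 h at 37C, then given compounds in DMSO (217-fold dilution) for 16 h at 37C, 5% CO2. Following the CCF4-AM beta-lactamase read, CellTiter-Glo was added and luminescence was read after 30 min at room temperature.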

Experiment [19] addresses Cellular tumor antigen p53 (Homo sapiens) (UniProt P04637). Nature of the experiment: TOX21_p53_BLA_p4_ratio: Tox21 HCT-116 p53 Agonism Beta-lactamase Assay, Ratio, Phase 4 (AID 2283601). In a few lines:
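HCT-116 p53 beta-lactamase reporter cells (4000/well) preincubated 5 h, then compound (217-fold dilution of DMSO stock) for 16 h at 37C. CCF4-AM substrate added 2 h at room temperature; 460/530 nm emission ratio fitted upward versus DMSO.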

Read-out in experiment [20]: UDP glucuronosyltransferase (UGT1A6), UGT1A6 (gene 54578)
As to the kind of experiment: LTEA_HepaRG_UGT1A6: Life Technologies and Expression Analysis (LTEA) Assay for UDP glucuronosyltransferase (UGT1A6) using HepaRG (AID 2283539; active means hit-call score of the fitted dose curve at least 0.9, where 1 is the maximum; inactive means score below 0.9). The following applies: mRNA level, 48 h; actives raise or lower the signal. In a few lines:
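Human HepaRG cells were dosed for 48 h in serum-free induction medium with 0.5% DMSO vehicle, eight-point half-log series from 100 uM, in duplicate. UGT1A6 mRNA was measured by qRT-PCR, normalized to ACTB, GAPDH, POLR2A, and fitted bidirectionally against DMSO.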

Chain of Cellular tumor antigen p53 (Homo sapiens) (P04637 whole entry, looked up): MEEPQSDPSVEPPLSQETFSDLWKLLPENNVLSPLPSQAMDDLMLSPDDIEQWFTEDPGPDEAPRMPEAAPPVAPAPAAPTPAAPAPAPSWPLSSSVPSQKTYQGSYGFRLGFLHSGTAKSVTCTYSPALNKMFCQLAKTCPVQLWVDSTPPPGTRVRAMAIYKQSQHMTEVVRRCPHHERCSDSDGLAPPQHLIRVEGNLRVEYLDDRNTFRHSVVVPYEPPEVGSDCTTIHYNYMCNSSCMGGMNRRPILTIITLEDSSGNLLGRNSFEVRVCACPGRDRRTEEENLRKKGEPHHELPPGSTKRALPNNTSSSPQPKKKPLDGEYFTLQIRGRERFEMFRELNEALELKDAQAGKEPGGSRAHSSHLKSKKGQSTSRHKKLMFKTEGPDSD

As to `O=S1OCC2C(CO1)C1(Cl)C(Cl)=C(Cl)C2(Cl)C1(Cl)Cl` (configuration not stated), the half-maximal activity concentration (AC50) in [1] is 20.8 µM (active); in experiment [2], 91.7 µM (active); in [4], 72.1 µM (active); in experiment [7], 41.7 µM (active); in experiment [8], 70.2 µM (active); in [11], 94 µM (active). The half-maximal activity concentration (AC50) in experiment [13] was 73.9 µM (active) and 86.2 µM (active); in experiment [14] it was 54.1 µM (active); in experiment [16] it was 70.9 µM (active) and 85.8 µM (active); in [17], 87.3 µM (active) and 73.3 µM (active); in experiment [18] it was 75.3 µM (active) and 70.2 µM (active); in [19], 69.2 µM (active) and 74.9 µM (active). Further, the result in experiment [3], in experiment [5], in experiment [6], in [9], in experiment [10] and in experiment [12] was inactive. The outcome in [14] and in experiment [15] was inactive.

Consider `O=C1c2ccccc2C(=O)N1SC(Cl)(Cl)Cl`, for which the result in [1], in experiment [2], in experiment [3], in [4], in [5] and in experiment [6] was inactive. The compound was called inactive in experiment [7], in experiment [8], in experiment [9], in experiment [20], in experiment [10] and in experiment [11]. In addition, the call in experiment [14] and in experiment [16] was inactive. Further, the AC50 in experiment [13] is 7.1 µM (active) and 14.8 µM (active); in experiment [15] it was 6.49 µM (active) and 23.1 µM (active); in [17], 14.1 µM (active) and 12.9 µM (active); in [19], 13.5 µM (active) and 22.1 µM (active).

Regarding `CCC(C)(NC(=O)c1cc(Cl)c(C)c(Cl)c1)C(=O)CCl` (configuration not stated), the concentration at half-maximal activity (AC50) in experiment [1] is 75.8 µM (active); in experiment [2], 79.5 µM (active); in experiment [4] it was 75.6 µM (active); in experiment [6] it was 90.6 µM (active); in [7] it was 95.3 µM (active); in experiment [9], 12.4 µM (active). Further, the AC50 in experiment [20] was 80.3 µM (active); in experiment [11] it was 77.6 µM (active); in experiment [13], 30.2 µM (active); in [14], 76.4 µM (active); in experiment [15] it was 29.6 µM (active); in experiment [16], 60.3 µM (active). In addition, the figures for the AC50 in [17], in experiment [18] and in [19] were 72.2 µM (active), 74.7 µM (active) and 66.8 µM (active), respectively. Further, the compound was called inactive in experiment [3], in [5], in [8] and in [10].
